66 compounds from PubChem BioAssay AID651820 (National Center for Advancing Translational Sciences (NCATS), 2012) can be followed below.

Screen size: about 340,000 compounds; about 12,000 (3.5%) were called active. Inconclusive results (about 18%) are left out. Many of the other results were omitted from the sample, so actives are more common in it than they were. Values without a mark were called inactive. The call rests on the fitted dose curve; in most records, active means well fitted inhibition curve with a large enough effect; inconclusive means small, poorly fitted or top-dose-only effect, or another doubt; inactive means no such curve, though single readings can be large or run the other way. Non-standard residues stand in square brackets, D forms with d. Residues, ends and D or L forms follow the SMILES beside them. ξ: configuration not given here. Ac5c = NC1(C(=O)O)CCCC1; ξS = NC(CO)C(=O)O
On the % scale 0 is the no-effect control and ±100 the full control effect; potency means the concentration at half of the fitted maximal effect.

The assay is described as follows: qHTS Assay for Inhibitors of Hepatitis C Virus (HCV). As to conditions: Huh7.5.1 HCVcc-Cre infection, luciferase reporter, 44 h; series mostly up to 41.8 µM; activity change, negative = inhibition: at the top concentration. A digest of the protocol:
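A cell-based infection assay in which seeded cells (1,000 per well) receive test compound after 4 h, are inoculated with HCVcc-Cre at approximately 0.5 moi, and are incubated 44 h before luminescence detection.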
(Quantitative high-throughput screening tests each substance at several concentrations.)
As to `Cn1c(=O)c2c(nc(Br)n2CCSc2nc3ccccc3o2)n(C)c1=O`, the “activity change, negative = inhibition” value is -24%.
In the case of `N=C(N)SCc1cccc2ccccc12`, the Potency was 6.31 µM (active).
`Cc1[nH]c2ccccc2c1C(=O)C(C)Sc1nnc(C2CC2)o1` (stereo unspecified): the “activity change, negative = inhibition” value is 8.19%.
Still for that read-out and setting: as for `Cc1ccc(N(CC(=O)Nc2cccc(N(C)S(C)(=O)=O)c2)S(C)(=O)=O)cc1`, the figure is -11.3%.
In the case of `O=C(NNC(=O)c1ccc2ccccc2c1)c1ccc(Cl)cc1`, the “activity change, negative = inhibition” value was -4.02%.
Regarding `O=C(Cc1ccc(Br)cc1)NCCc1ccccc1`, the “activity change, negative = inhibition” value was 4.78%.
As for `Cc1cc(OCCCC(=O)NCCN2C(=O)S/C(=C\c3cccnc3)C2=O)ccc1Cl`, the Potency was 10 µM (active).
On to `O=C1c2ccccc2C(=O)N1CCCCCCN1C(=O)c2ccccc2C1=O`, for which the “activity change, negative = inhibition” value was 7.88%.
On to `COc1ccccc1N1CCN(C(=O)c2ccc(Cl)c(S(=O)(=O)N3CCCC3)c2)CC1`, for which the Potency is 11.2 µM (active).
The same measure, in the same setting: to `CCN(C[C@H]1N[C@@](Cc2ccccc2)(C(=O)OC)[C@H]2C(=O)N(Cc3ccccc3)C(=O)[C@@H]12)C(=O)c1ccc(C)cc1` belongs “inactive”.
As to `O=C(O)c1ccc(NN=CC2=C(N3CCOCC3)/C(=C/c3ccccc3)CC2)cc1`, the “activity change, negative = inhibition” value is 40.3%.
On the same count and under the same terms, as for `Cc1cc([N+](=O)[O-])ccc1NS(=O)(=O)c1ccccc1`, the figure is -10.6%; as for `Cc1ccc(/C=C/C(=O)OCC(=O)Nc2cccnc2Cl)cc1`, -7.92%.
On the same count and under the same terms, to `COc1cc(C(=O)NC2CCN(C)CC2)ccc1Nc1ncc2c(n1)N(C1CCC(O)CC1)CCC(=O)N2C` (stereo unspecified) belongs -26.6%.
As to `Cn1cc(C2OC(=O)c3ccccc32)c2ccccc21` (stereo unspecified), the “activity change, negative = inhibition” value was -11.7%.
On the same count and under the same terms, as for `COc1ccc(Cl)cc1C=CC=NNC(=O)c1ccncc1`, the figure is -12.9%; as for `Cc1nc(NC(=O)CN(C)S(=O)(=O)c2ccc(Cl)cc2)sc1C`, -3.57%.
Turning to `CCC1(C)NC(=O)N(CC(=O)N2CCN(c3cccc(Cl)c3)CC2)C1=O` (stereo unspecified), the “activity change, negative = inhibition” value was 7.91%.
For `CCCOc1ccc(Cc2c(O)nc(SC)[nH]c2=O)cc1C`, the “activity change, negative = inhibition” value was 15.9%.
Same read-out and setting: to `CCOc1ccccc1NC(=S)C(=C([O-])c1ccc2c(c1)OCCO2)[n+]1ccc(CC)cc1` belongs 6.44%; to `CCOC(=O)C(CO)NC(=O)C1(NC(C)=O)CCCC1` (stereo unspecified) (Ac-[Ac5c]-[ξS]-OEt), 10.5%.
On the same count and under the same terms, as for `Cc1ccc(NC(=O)C2CCCN2C(=O)OCc2ccccc2)cc1C` (stereo unspecified), the figure is -3.3%; as for `COc1ccc(C2(C)ON(c3ccccc3C(F)(F)F)C2=O)cc1` (stereo unspecified), 32.4%.
In the case of `Cc1ccc(CNC(=O)COC(=O)C2CCC2)cc1`, the “activity change, negative = inhibition” value is 15.2%.
On the same count and under the same terms, to `Cc1cc2nc(-c3ccc(NC(=O)c4cccnc4)cc3)oc2cc1C` belongs -25.6%; to `COc1ccc(Cl)cc1NC(=O)CN1CCN(C(=O)N2CCOCC2)CC1`, -13.9%; to `COC(=O)c1nc(NC(=O)c2ccc(C(C)(C)C)cc2)n[nH]1`, 17.8%.
Regarding `O=C(NC1CCCCCC1)C1CCN(C(=O)c2ccc(Cl)cc2)CC1`, the “activity change, negative = inhibition” value is 6.16%.
As to `CCOc1cc(/C=C(\C#N)c2nc(-c3cccs3)c(NC(C)=O)s2)ccc1O`, the Potency is 0.891 µM (active).
Consider `CC(C)Cc1nnc(NC(=O)CCNC(=O)c2ccccc2Cl)s1`, for which the “activity change, negative = inhibition” value is 7.34%.
Regarding `COc1ccc(C(=O)COC(=O)c2c(C)noc2C)cc1Cl`, the “activity change, negative = inhibition” value was -8.16%.
`CC(C)c1cc(C(=O)N/N=C/C(Br)=C/c2ccccc2)n[nH]1`: the Potency is 22.4 µM (active).
As for `O=C(CCC(=O)N1CCN(S(=O)(=O)c2ccc(Cl)cc2)CC1)NCc1cccc(C(F)(F)F)c1`, the Potency was 11.2 µM (active).
Consider `CC(=O)c1cc(CN2CCC(C(=O)Nc3cccc(-c4cscn4)c3)CC2)cs1`, for which the Potency is 10 µM (active).
Consider `O=C(Cn1nnc(-c2ccccc2)n1)NC(=O)NC1CCCC1`, for which the “activity change, negative = inhibition” value was 31.6%.
For `O=C1CCC/C=C\C[C@@H](CC(=O)N(CCO)Cc2ccccc2)C(=O)NCCO1`, the Potency entry was “inactive”.
Same read-out and setting: to `Cc1ccc2c(c1)C1CN(C)CCC1N2C(=S)Nc1ccc(Cl)cc1Cl` (stereo unspecified) belongs 14.1 µM (active).
For `CCOC(=O)c1sc2nc(SC)nc(-c3ccccc3)c2c1N`, the “activity change, negative = inhibition” value is -1.48%.
On to `O=C(Nc1ccc2nc3n(c(=O)c2c1)CCCC3)c1ccc(Cl)nc1`, for which the “activity change, negative = inhibition” value was -17.7%.
For `CC(=O)N(O)CCCCCNC(=O)CCC(=O)N(O)CCCCCNC(=O)CCC(=O)N(O)CCCCCNC(=O)CCC(=O)O`, the “activity change, negative = inhibition” value is -9.7%.
Still for that read-out and setting: to `CC(=O)NCCC(=O)Nc1nc(-c2ccc3c(c2)OCCO3)cs1` belongs -11.8%.
In the case of `Nc1cc(N)nc(SCC(=O)Nc2cccc(S(=O)(=O)N3CCCCC3)c2)n1`, the “activity change, negative = inhibition” value is 0.0012%.
For `Cc1cc(C)c(CN2CCN(C(=O)Cn3ccc(NC(=O)OCc4ccccc4)nc3=O)CC2)c(C)c1`, the Potency was 4.47 µM (active).
Take `COc1ccc(C)cc1NC(=O)CSc1cccc[n+]1[O-]`: the “activity change, negative = inhibition” value is 20.4%.
Same read-out and setting: as for `O=C(CN1CCOCC1)Nc1cccc([N+](=O)[O-])c1`, the figure is 7.8%.
On the same count and under the same terms, to `CN(C)CCNC(=O)Cc1ccc([N+](=O)[O-])cc1` belongs 5.72%.
Consider `CCN(CC(=O)Nc1ccc(OC)cc1)C(=O)c1ccc(=O)n(Cc2ccccc2)n1`, for which the “activity change, negative = inhibition” value was 0.141%.
Take `Cc1ccc(Nc2nc(-c3sc(NC(=O)c4ccccc4)nc3C)cs2)cc1`: the “activity change, negative = inhibition” value is -15.4%.
On the same count and under the same terms, to `Cc1nnc(NC(=O)c2ccc3nccnc3c2)s1` belongs 17.6%.
For `Cc1ccc(Cl)cc1N1CCN(C(=O)c2cccc3c(=O)c(C)c(-c4ccccc4)oc23)CC1`, the Potency was 10 µM (active).
As for `Cc1cccc(C)c1NC(=O)CN(C)C(=O)CCC(=O)c1ccccc1`, the “activity change, negative = inhibition” value was 9.78%.
On the same count and under the same terms, as for `COc1ccc(CC(=O)N/N=C(\C)c2ccccn2)cc1`, the figure is -28.1%; as for `COc1cc(NC(=S)NCc2ccco2)c(OC)cc1Cl`, -10.1%.
Take `CCOc1ccc(S(=O)(=O)N2CCC(C(=O)NCC(=O)Nc3cccc(Cl)c3C)CC2)cc1`: the “activity change, negative = inhibition” value was 5.38%.
The same measure, in the same setting: as for `CCC(C)N(C(=O)Cn1nc(C)c([N+](=O)[O-])c1C)C1CCS(=O)(=O)C1` (stereo unspecified), the figure is 35.7%.
`Nc1c(-c2ccccc2)nnn1Cc1ccccc1`: the “activity change, negative = inhibition” value was 0.76%.
Still for that read-out and setting: as for `CCOC(=O)c1c(NC(=S)NC)sc2c1CCCC2`, the figure is -8.22%.
Still for that read-out and setting: to `O=C(NCC1CCCO1)c1cc2c(s1)CCCC2` (stereo unspecified) belongs -18.7%; to `CCOC(=O)C1CCN(CC(=O)Nc2ccc(OC)c(S(=O)(=O)N3CCCCC3)c2)CC1`, 6.66%.
Same read-out and setting: to `COc1ccc(-c2nc3c(s2)CCc2onc(-c4ccc(Br)cc4)c2-3)cc1` belongs 6.47%.
As to `CCn1c2c(c3ccc(OC)cc31)CCCC2=O`, the Potency was 1.26 µM (active).
In the case of `Cc1ccc(-c2nc3c(cnn3-c3ccccc3)c(=O)o2)cc1`, the “activity change, negative = inhibition” value is 18.5%.
The same measure, in the same setting: to `COc1ccc(S(=O)(=O)N2CCN(CC(=O)N3c4ccccc4CC3C)CC2)cc1OC` (stereo unspecified) belongs 1.67%.
Turning to `CN(Cc1cccnc1)C(=O)c1cc(COc2ccc3ncccc3c2)on1`, the Potency is 3.98 µM (active).
`CCN(CC)S(=O)(=O)c1ccc(N2CCCC2)c(NC(=O)c2ccc([N+](=O)[O-])o2)c1`: the Potency is 10 µM (active).
As for `Cc1cc(NC(=O)CSc2nnnn2-c2ccc(F)cc2)no1`, the “activity change, negative = inhibition” value was 16.5%.
